Data: ChEMBL document CHEMBL4888484, “Replenishing the malaria drug discovery pipeline: Screening and hit evaluation of the MMV Hit Generation Library 1 (HGL1) against asexual blood stage Plasmodium falciparum ,using a nano luciferase reporter read-out” (2022)
In all, about 4,800 compounds went through this assay and about 410 (8.5%) showed an effect of 50% or more. Many of the other results were omitted from the sample, so strong results are more common in it than they were.

System: Plasmodium falciparum
Assay: Confirmatory screen in NF54 pLDH assay, in single point, at 2uM, 72h
Format: functional, Erythrocyte
Settings: timepoint 72 hour

SMILES | % Inhibition
O=C(c1cc2ccccc2[nH]1)N1CCc2sc(Cl)cc2C1 | 5%
O=C(C1CCC1)N1CCC[C@H]1c1nc(C2CCOCC2)no1 | 12%
O=S(=O)(N[C@H]1CCc2nnc(-c3ccc(F)cc3)n2C1)c1cccnc1 | 13%
CCc1sc(N(C(=O)CCc2ccccc2)c2ccc(C)cc2C)nc1-c1ccc(OC)cc1 | 9%
CN1CCN(Cc2cc3cc4c(cc3nc2-c2ccc(Cl)cc2)OCO4)CC1=O | 51%
COc1ccc(Nc2nc(C(C(F)(F)F)(C(F)(F)F)C(F)(F)F)nc(C(C(F)(F)F)(C(F)(F)F)C(F)(F)F)n2)cc1 | 11%
Cc1nc(NC(=O)c2ccn(COc3ccc(F)c(Cl)c3)n2)sc1C | -8%
COCCCNC(=O)C1CCN(c2c(C)n(-c3ccccc3)c(=O)n(CC(C)C)c2=O)CC1 | 5%
Cc1cc(NC(=O)[C@@H](c2ccccc2)N2CCCCC2=O)sn1 | 1%
Cc1cc(C)c(NC(=O)CN(C)C(=O)NCc2ccco2)c(C)c1 | -8%
O=C(c1cc2nc(-c3ccc(Cl)c(Cl)c3)cc(C(F)(F)F)n2n1)N1CCN(c2ccccc2)CC1 | -7%
NC(=O)C(NC(=O)c1cccc(Cl)c1)C(N)=O | 85%
Cc1c(C)n(C[C@@H](O)CNC2CCCC2)c2c(Cl)cccc12 | -18%
CC(=O)Nc1ccc(C)cc1S(=O)(=O)N1CC=C(c2c(C)n(Cc3ccccc3C)c3ccccc23)CC1 | 90%
COc1ccc2cc3n(c2c1)C[C@](C(=O)NC1CCCCCC1)(c1ccccc1)N(Cc1ccccc1Cl)C3=O | 13%
CCC1CCCC(NS(=O)(=O)CCC(C)(C)C)C1 (stereo not given) | -12%
COc1nc(NC2CCS(=O)(=O)CC2)ncc1F | 77%
Cc1cccc(C(=O)Nc2c(C#N)c(-c3ccccc3)c(-c3ccccc3)n2Cc2ccccc2)c1 | 13%
CC(=O)c1ccc(C(C)(C)C)cc1NC(=O)C(C)C | 8%
CN1CCCN(c2ccc(NC(=O)c3nn(-c4ccccc4)c(=O)c4ccccc34)cc2F)CC1 | 68%
COc1cccc(-c2cc3c(N4CCN(c5ccccn5)CC4)nccn3n2)c1 | 4%
O=C(Cc1c[nH]c2ccccc12)N1CCc2ccccc2C1 | -17%
COc1ccc(OC)c(-c2csc(N3C(=O)CC4CS(=O)(=O)CC43)n2)c1 (stereo not given) | 10%
COc1ccc(S(=O)(=O)N2CC[C@@H]3[C@@H](COCCN3Cc3ccccc3)C2)cc1 | 0%

SMILES | % Inhibition
O=C(NC1CCCC1)c1n[nH]c(=O)c2ccccc12 | 7%
CC1=NN(c2nc(C)cc(O)n2)C(=O)C1 | -6%
Oc1ccc2ncccc2c1[C@@H](Nc1ccccn1)c1cccc(Br)c1 | 77%
Cc1[nH]n(-c2nc(C(F)(F)F)cc(=O)[nH]2)c(=O)c1CCO | -9%
Cc1ccc(C(=O)N2CC(n3cnnc3C)C2)cc1F | -17%
O=C(Nc1nncs1)NC(C1CC1)C1CC1 | 5%
CCCCn1nnc(N(C(=O)c2cccc3c(Br)cccc23)C(=O)c2cccc3c(Br)cccc23)n1 | 0%
N#Cc1cc2cc(Cl)cnc2nc1N1CCCCC1 | 16%
COC(=O)[C@](Nc1ccc(Oc2ccccc2)cc1)(c1cc(C)c(O)c(C)c1)C(F)(F)F | 7%
COc1ccc(CCNC(=O)CCCC(=O)NCc2ccccc2)cc1OC | -14%
CCOc1c(CNC[C@H](C)O)cc(Br)cc1OC | 5%
OCCNCc1c(Cl)cccc1Cl | 4%
Cn1nccc1/C=C1\CC2C3CCc4cc(O)ccc4C3CCC2(C)C1O (stereo not given) | 47%
CCCN1CCN(CCCNC(=O)c2ccc(Cl)c(-n3c(C)nc4cccnc43)c2)CC1 | 13%
Cc1ccc(NC(=O)Nc2cccc(-c3ccc(N4CCN(C)CC4)nn3)c2)cc1C | 13%
CCn1cnc2c(N3CCC[C@H](c4ccncc4)C3)ncnc21 | 77%
Cc1cccc(NC(=O)N2CCCCCC2)n1 | 6%
COc1ccc(CC(=O)Nc2cc(C)n(-c3cccc(Cl)c3)n2)cc1 | 93%
O=C(COc1ccc(Cl)cc1)N1CC(n2cnnc2C2CC2)C1 | -4%
CCOc1cc(-c2cc(-c3ccccc3O)nc3ccc4ccccc4c23)cc(Br)c1O | 92%
C[C@@H](C(=O)N1CCN(C/C=C/c2ccccc2)CC1)N1Cc2ccccc2C1=O | 0%
CC(C)(C)OC(=O)N1CC(NC(=O)C2CC2c2ccccc2C(F)(F)F)C1 (stereo not given) | -16%
Cc1ccc(NC(=O)Cn2c(=O)n(Cc3ccco3)c(=O)c3ccccc32)c(C)c1 | -13%
Cc1cc(C)n(C(=O)Cn2nc(C(F)F)cc2C)n1 | 11%

SMILES | % Inhibition
CC[C@@]1(C)CCCN(C(=O)Cc2c(C)noc2Cl)C1 | 87%
Cc1cc(C)cc(-c2cc3nc(C)cc(N4CCC(C(=O)Nc5ccc(C)c(Cl)c5)CC4)n3n2)c1 | -12%
Clc1ccccc1COc1ccc(CNC2CCCCC2)cc1 | 7%
CC[n+]1c(/C=C/N(C)c2ccccc2)oc2ccccc21 | 76%
Cc1nc(CNS(=O)(=O)Cc2ccc(F)c(Cl)c2)sc1C | 3%
CC(C)(C)CC(=O)Nc1ccccc1C(N)=O | 13%
Cc1nnc(NC(c2cnc3ccccc3c2)[C@H]2C[C@@H](O)C2)s1 (stereo not given in full) | 12%
O=C(O)c1ccc(N(C(=O)c2ccc3c(c2)OCO3)C(=O)c2ccc3c(c2)OCO3)cc1O | 15%
CC(C)NC(=O)C(=O)Nc1nccs1 | -19%
COc1ccc2nc(C(F)(F)F)nc(N3CCNC(=O)CCN(C(=O)C(F)=C4CCCC4)CC3)c2c1 | 14%
CC1CCCN(C2(N3CCCC(C)C3)C(=O)Nc3ccc(F)cc32)C1 (stereo not given) | 19%
CCn1cc(Cl)c(C(=O)N(C2CCCCC2)C2CCCCC2)n1 | 10%
O=C(CCc1ccccc1)Nc1ccc(-n2nn[nH]c2=O)cc1 | 15%
N#Cc1cccc(CNCC2(N3CCOCC3)CCCCC2)c1 | -4%
COc1ccccc1N1CCN(CC(=O)Nc2c3c(nc4ccccc24)N(c2cccc(C)c2)CC3)CC1 | -24%
CC(C#N)CNCCC(C)c1ccccc1 (stereo not given) | 8%
CN(C)CCNCc1ccc(Cl)c(Cl)c1 | -14%
O=C1Nc2ccc(Br)cc2C1=O | 13%
N#Cc1ccccc1OCc1csc(-c2ccccn2)n1 | 6%
CC[C@H]1Cn2c(C(=O)NC3CCCC3)cc3c(Cl)ccc(c32)O1 | -11%
C#C[C@H](C)OC(=O)c1cccc(Nc2cnccn2)c1 | 10%
CC1CC(C(=O)Nc2[nH]c(=O)ncc2F)CC(C)(C)C1 (stereo not given) | 84%
